Assay results as given in PubChem BioAssay (NCATS).
Several values for one entry are separate records, joined by “and”; a condition that tells them apart may be missing. Equal entries are not always repeated. A number with no mark means an inactive call. Records with an inconclusive call do not appear. A call without a number means that no potency is given here. Activity calls are given as the source filed them. Unless noted, the call rests on the fitted dose curve; in most records, active means well fitted curve in the direction sought with a large enough effect; inconclusive means small, poorly fitted or top-dose-only effect, or another doubt; inactive means no such curve, though single readings can be large; an effect the other way counts as inactive or inconclusive.

What was measured:
[1] = NCATS anti-infectives library activity on HEK293 viability as a counter-qHTS vs the C. elegans viability qHTS (AID 1745854);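 further: HEK293 cells exposed to compounds for 24 hr before the viability read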
Summary of the method: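 Compound titrations (final up to 41.7 uM) were incubated with HEK293 cells for 24 hr at 37C under 5% CO2. Viable cells were quantified with CellTiter-Glo after 10 min at ambient temperature.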

[2] = NCATS anti-infectives library activity on the primary C. elegans qHTS viability assay (AID 1745855; calls by dose curve)
Summary of the method: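 Titration-based screen in worms: eggs hatched overnight in M9, L1 larvae fed TOP10 capsules in S medium with compound, incubated 21 °C for 7 days; fluorescent objects gated by size and intensity at days 0, 3 and 7.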

[3] = molecular target: Cytochrome P450 3A4 (Homo sapiens) (UniProt P08684); test: qHTS Assay for Inhibitors and Substrates of Cytochrome P450 3A4 (AID 884); further: nearly all actives have a fitted effect of over 50% in size; further: potency means the concentration at half of the fitted maximal effect
Chain of Cytochrome P450 3A4 (Homo sapiens) (P08684 whole entry, looked up): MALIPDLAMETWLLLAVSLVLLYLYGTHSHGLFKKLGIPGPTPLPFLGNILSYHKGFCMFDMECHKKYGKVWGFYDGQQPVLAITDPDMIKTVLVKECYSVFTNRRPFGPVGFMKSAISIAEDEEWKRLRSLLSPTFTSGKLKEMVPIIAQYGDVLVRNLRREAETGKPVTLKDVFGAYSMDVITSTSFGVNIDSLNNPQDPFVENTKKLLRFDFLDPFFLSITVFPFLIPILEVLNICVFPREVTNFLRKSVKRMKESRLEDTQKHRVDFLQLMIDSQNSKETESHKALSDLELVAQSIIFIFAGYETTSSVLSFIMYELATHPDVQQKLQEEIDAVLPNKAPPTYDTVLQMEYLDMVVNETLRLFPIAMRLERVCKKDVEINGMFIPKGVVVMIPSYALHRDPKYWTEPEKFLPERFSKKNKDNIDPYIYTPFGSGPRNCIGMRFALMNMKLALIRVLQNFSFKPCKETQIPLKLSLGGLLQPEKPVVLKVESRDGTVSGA
Summary of the method: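 Luminescent readout of luciferin produced by CYP3A4 (20 nM) dealkylation of Luciferin-PPXE, 25 uM (its KM). NADPH-driven reaction ran 60 min at RT after 10 min compound preincubation; data scaled to 57 uM ketoconazole as 100% inhibition.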

[4] = Confirmation and Secondary Assay for Modulators of Hemoglobin Beta Chain Splicing at IVS2 654 locus (AID 910);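 further: per-well total GFP intensity by laser scanning cytometry after 2-day treatment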
Summary of the method: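 HeLa cells stably carrying EGFP interrupted by mutant beta-globin IVS2-654 intron (CMV-driven) were treated with compound for 2 days at 37C; corrected splicing was scored as total peak GFP intensity per well (488 nm excitation, 500-520 nm emission).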

[5] = Confirmation and Secondary Assay for Modulators of Hemoglobin Beta Chain Splicing at IVS2 705 locus (AID 930);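 further: HeLa cells stably expressing the EGFP-705 splicing reporter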
Summary of the method: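 HeLa cells stably carrying EGFP interrupted by mutant beta-globin IVS2-705 intron (CMV-driven) were seeded at 500 cells/well, treated next day with compound for 2 days at 37C; corrected splicing restores EGFP, read as total peak GFP intensity per well.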

[6] = test system: 7G8; test: qHTS profiling for inhibitors of Plasmodium falciparum proliferation (AID 504749); further: nearly all actives have a fitted effect of over 60% in size; further: potency means the concentration at half of the fitted maximal effect; settings: P. falciparum in erythrocytes, SYBR Green DNA, 72 h; series mostly up to 28.7 µM
Summary of the method: (§1)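 Fluorescence of SYBR Green-bound parasite DNA, read at 485/535 nm, served as the growth measure. Infected erythrocytes were cultured with compound 72 h; artemisinin (0.29 uM) and DMSO wells defined the normalization range.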

[7] = test system: CP237; test: as above; settings: P. falciparum in erythrocytes, SYBR Green DNA, 72 h; series mostly up to 28.7 µM
Summary of the method: as §1

[8] = test system: CP291; test: as above; settings: P. falciparum in erythrocytes, SYBR Green DNA, 72 h; series mostly up to 28.7 µM
Summary of the method: as §1

[9] = test system: GB4; test: as above; settings: P. falciparum in erythrocytes, SYBR Green DNA, 72 h; series mostly up to 28.7 µM
Summary of the method: as §1

[10] = test system: W2; test: as above; settings: P. falciparum in erythrocytes, SYBR Green DNA, 72 h; series mostly up to 28.7 µM
Summary of the method: as §1

[11] = molecular target: Voltage-gated inwardly rectifying potassium channel KCNH2 (Homo sapiens) (UniProt Q12809); test: qHTS Assay for Small Molecule Inhibitors of the Human hERG Channel Activity (AID 588834);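 further: lower thallium flux fluorescence means stronger hERG block; nearly all actives have a fitted effect of over 50% in size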; further: potency means the concentration at half of the fitted maximal effect
Chain of Voltage-gated inwardly rectifying potassium channel KCNH2 (Homo sapiens) (Q12809 whole entry, looked up): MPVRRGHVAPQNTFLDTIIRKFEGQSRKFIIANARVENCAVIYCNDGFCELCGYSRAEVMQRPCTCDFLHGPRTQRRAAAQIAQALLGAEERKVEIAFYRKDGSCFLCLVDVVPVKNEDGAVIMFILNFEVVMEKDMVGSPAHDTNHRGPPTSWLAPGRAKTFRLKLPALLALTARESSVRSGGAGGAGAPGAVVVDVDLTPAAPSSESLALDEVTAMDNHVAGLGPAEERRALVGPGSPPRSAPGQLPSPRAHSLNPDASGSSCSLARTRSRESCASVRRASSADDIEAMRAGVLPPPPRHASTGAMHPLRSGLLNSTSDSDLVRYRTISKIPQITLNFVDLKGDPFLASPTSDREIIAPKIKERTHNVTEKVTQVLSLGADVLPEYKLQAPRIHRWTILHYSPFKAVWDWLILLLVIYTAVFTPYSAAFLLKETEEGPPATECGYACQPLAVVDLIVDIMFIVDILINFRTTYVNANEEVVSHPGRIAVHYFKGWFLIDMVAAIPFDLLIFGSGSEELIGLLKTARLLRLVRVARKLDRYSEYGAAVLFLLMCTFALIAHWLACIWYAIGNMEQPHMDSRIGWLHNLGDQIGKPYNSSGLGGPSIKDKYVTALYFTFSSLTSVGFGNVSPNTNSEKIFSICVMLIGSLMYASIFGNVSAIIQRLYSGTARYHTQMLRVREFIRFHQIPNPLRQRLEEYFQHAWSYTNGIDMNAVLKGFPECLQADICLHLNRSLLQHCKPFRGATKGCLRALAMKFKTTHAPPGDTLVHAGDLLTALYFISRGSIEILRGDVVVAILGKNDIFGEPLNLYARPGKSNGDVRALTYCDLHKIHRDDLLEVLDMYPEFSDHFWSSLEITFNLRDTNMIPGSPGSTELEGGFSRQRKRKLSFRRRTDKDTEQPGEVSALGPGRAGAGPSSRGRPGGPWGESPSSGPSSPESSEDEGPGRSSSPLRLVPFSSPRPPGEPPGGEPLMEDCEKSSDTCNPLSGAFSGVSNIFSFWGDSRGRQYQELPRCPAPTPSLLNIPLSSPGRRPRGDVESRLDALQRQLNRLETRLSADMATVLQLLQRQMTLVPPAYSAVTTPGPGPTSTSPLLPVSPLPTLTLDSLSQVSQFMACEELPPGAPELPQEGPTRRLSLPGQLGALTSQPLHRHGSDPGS
Summary of the method: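 Cells were infected with hERG-BacMam virus for 4 hrs at room temperature, grown overnight, then seeded at 2000/well. After dye loading and roughly 10 min compound treatment, thallium influx was triggered and fluorescence recorded.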

[12] = molecular target: Furin (Homo sapiens) (UniProt P09958); test: Furin counterscreen qHTS for Zika virus inhibitors (AID 1347149); further: nearly all actives have a fitted effect of over 70% in size; further: potency means the concentration at half of the fitted maximal effect
Chain of Furin (Homo sapiens) (P09958 whole entry, looked up): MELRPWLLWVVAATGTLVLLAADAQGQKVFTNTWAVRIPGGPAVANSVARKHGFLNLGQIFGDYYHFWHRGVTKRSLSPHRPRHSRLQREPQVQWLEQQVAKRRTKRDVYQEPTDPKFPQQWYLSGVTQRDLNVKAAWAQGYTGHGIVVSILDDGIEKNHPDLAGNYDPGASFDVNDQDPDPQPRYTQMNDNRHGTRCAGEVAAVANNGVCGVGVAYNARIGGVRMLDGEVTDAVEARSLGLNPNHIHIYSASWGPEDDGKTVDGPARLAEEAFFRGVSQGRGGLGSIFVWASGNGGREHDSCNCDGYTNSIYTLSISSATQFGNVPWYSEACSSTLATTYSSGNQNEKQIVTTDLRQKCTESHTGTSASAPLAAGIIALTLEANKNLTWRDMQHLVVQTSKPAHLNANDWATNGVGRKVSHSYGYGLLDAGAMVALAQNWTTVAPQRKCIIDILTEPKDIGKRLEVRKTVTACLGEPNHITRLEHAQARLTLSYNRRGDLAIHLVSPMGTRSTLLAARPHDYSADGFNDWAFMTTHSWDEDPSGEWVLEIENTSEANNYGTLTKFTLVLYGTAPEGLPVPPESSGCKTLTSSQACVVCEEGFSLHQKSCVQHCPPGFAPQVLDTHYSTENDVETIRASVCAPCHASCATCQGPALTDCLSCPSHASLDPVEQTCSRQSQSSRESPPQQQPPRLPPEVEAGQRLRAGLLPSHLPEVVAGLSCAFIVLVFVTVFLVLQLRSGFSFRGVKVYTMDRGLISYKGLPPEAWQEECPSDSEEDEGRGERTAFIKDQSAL
Summary of the method: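 Counterscreen measures cleavage of 2 microM BOC-RVRR-AMC, below its ~15 microM Km, by 5 nM full-length human furin at pH 7.0 after a 15-min compound preincubation. Inhibition derives from the 15-min fluorescence increase at 37C.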

[13] = HepG2 cells viability qHTS for Zika virus inhibitors (AID 1347168)
Summary of the method: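 To flag cytotoxic protease inhibitors, viability is measured by ATP-dependent luminescence (CellTiter Glo) after cells attached overnight receive compound for 24 to 48 hours in DMEM with 4% FBS.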

[14] = Tertiary RLuc qRT-PCR qHTS assay for Zika virus inhibitors (AID 1347169); further: potency means the concentration at half of the fitted maximal effect; nearly all actives have a fitted effect of over 55% in size
Summary of the method: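 Orthogonal cell-based infection assay using recombinant ZIKV-RLuc (Cambodian) in Vero cells; compound added prior to virus at MOI 1-2. Incubation lasts 48-72 hrs at 37 degrees C before live-cell Renilla substrate is added and luminescence measured.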

[15] = molecular target: Cytochrome P450 1A2 (Homo sapiens) (UniProt P05177); test: p450-cyp1a2 (AID 410; calls by dose curve; further: potency means the concentration at half of the fitted maximal effect)
Chain of Cytochrome P450 1A2 (Homo sapiens) (P05177 whole entry, looked up): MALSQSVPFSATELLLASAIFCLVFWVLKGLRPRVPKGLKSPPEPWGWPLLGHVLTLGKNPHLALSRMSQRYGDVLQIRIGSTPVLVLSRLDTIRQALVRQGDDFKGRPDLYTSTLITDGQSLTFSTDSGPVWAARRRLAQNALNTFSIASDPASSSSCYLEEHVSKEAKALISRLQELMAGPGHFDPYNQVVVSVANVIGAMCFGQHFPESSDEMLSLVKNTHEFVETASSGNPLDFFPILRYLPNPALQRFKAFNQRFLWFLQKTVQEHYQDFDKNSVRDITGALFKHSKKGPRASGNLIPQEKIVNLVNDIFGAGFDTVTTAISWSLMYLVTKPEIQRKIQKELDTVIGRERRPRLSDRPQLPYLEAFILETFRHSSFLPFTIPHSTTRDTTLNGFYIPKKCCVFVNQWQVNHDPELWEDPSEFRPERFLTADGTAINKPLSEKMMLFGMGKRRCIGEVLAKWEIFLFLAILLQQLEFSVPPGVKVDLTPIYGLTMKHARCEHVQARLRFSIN
Summary of the method: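 Read-out is luminescence from luciferin produced by CYP1A2 demethylation of Luciferin-ME (100uM, at Km). Detection reagent stopped the 60 min NADPH-dependent reaction; signals were normalized to 57 uM furafylline.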

[16] = molecular target: Glucocorticoid receptor (Homo sapiens) (UniProt P04150); test: GR-GFP Redistribution (AID 450;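 active means compounds whose dose series gives a full or clear partial fitted curve of increased nuclear translocation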; further: potency means the concentration at half of the fitted maximal effect); settings: U2OS GR-GFP nuclear translocation, laser cytometry, 2 h
Chain of Glucocorticoid receptor (Homo sapiens) (P04150 whole entry, looked up, the tested form may be a part): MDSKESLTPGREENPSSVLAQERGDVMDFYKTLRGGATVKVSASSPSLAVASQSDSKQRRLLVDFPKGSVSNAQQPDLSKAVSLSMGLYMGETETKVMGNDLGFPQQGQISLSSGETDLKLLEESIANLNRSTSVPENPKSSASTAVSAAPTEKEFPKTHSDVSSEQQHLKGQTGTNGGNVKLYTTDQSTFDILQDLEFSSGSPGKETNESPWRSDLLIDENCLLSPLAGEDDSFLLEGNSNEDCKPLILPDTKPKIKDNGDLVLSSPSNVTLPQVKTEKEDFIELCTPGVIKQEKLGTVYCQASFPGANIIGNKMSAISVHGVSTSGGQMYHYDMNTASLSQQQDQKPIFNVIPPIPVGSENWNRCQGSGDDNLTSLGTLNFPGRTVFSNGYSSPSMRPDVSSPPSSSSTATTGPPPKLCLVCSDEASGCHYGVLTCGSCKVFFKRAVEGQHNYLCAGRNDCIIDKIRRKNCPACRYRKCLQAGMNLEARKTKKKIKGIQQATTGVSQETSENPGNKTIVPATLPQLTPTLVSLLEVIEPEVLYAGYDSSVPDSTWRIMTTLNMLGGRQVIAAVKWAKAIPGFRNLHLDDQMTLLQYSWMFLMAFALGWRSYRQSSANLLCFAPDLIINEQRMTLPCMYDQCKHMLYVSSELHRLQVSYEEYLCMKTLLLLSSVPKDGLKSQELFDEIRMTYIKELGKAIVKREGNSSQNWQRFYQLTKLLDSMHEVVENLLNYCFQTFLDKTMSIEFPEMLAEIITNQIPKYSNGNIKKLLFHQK

[17] = molecular target: Glucocorticoid receptor (Homo sapiens) (UniProt P04150); test: GR-EFC Redistribution (AID 451; calls by dose curve; further: potency means the concentration at half of the fitted maximal effect); settings: CHO-K1 GR-EFC translocation, beta-gal luminescence, 2 h
Summary of the method: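 CHO-K1 cells stably expressing nuclear-localized β-gal enzyme acceptor and GR fused C-terminally to the enzyme donor fragment; ligand-driven nuclear translocation restores β-gal by complementation. Compounds titrated up to 46 uM final, 2 h at 37 °C; luminescence read.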

[18] = molecular target: Cytochrome P450 2C19 (Homo sapiens) (UniProt P33261); test: qHTS Assay for Inhibitors and Substrates of Cytochrome P450 2C19 (AID 899); further: potency means the concentration at half of the fitted maximal effect; nearly all actives have a fitted effect of over 60% in size
Chain of Cytochrome P450 2C19 (Homo sapiens) (P33261 whole entry, looked up): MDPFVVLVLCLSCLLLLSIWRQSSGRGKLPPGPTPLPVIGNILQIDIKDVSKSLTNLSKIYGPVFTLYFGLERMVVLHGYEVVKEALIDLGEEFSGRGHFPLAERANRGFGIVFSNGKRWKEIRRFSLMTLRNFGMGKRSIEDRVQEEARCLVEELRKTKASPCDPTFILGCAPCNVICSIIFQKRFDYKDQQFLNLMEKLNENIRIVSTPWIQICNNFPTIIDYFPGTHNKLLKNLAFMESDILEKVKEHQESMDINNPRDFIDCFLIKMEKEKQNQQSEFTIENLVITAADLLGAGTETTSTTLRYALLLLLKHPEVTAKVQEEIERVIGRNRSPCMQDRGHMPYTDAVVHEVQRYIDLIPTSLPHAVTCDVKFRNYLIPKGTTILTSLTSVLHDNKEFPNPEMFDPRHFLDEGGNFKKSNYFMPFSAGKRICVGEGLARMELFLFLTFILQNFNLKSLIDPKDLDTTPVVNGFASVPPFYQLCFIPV
Summary of the method: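 In 50mM KPO4, the reaction held 5nM enzyme and KM-level (10uM) Luciferin-H EGE; it ran 60 min at 37C after NADPH regeneration and a 10 min compound preincubation. Luminescence values were scaled to 57uM ketoconazole as complete inhibition.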

[19] = molecular target: DNA dC->dU-editing enzyme APOBEC-3G (Homo sapiens) (UniProt Q9HC16); test: qHTS for inhibitors of Vif-A3G interactions: Validation (AID 588379)
Chain of DNA dC->dU-editing enzyme APOBEC-3G (Homo sapiens) (Q9HC16 whole entry, looked up): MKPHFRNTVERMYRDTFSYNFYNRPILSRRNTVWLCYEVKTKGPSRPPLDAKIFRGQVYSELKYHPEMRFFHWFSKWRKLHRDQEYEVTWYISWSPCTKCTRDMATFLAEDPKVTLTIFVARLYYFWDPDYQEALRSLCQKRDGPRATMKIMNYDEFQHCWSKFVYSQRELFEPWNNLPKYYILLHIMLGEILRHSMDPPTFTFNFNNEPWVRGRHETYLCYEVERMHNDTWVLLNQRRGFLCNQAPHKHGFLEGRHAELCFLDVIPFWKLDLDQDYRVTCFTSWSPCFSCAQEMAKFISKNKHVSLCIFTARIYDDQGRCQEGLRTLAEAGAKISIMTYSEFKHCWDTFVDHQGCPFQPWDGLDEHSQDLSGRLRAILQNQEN
Summary of the method: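 Yellow fluorescence (Ex 488, Em 500-530) of Vif-coexpressing HeLa A3G-eYFP cells, scanned by Acumen cytometer, reports blocked A3G degradation. Cells plated at 700/well overnight at 37 deg C before compound addition, then a further overnight compound incubation at 37 deg C.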

[20] = molecular target: Cytochrome P450 3A4 (Homo sapiens) (UniProt P08684); test: qHTS Assay for Activators of Cytochrome P450 3A4 (AID 885); further: nearly all actives have a fitted effect of over 65% in size
Summary of the method: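 CYP3A4 activity: Luciferin-PPXE O-dealkylation, 25uM substrate, 200mM KPO4, RT throughout. Read-out is luciferase luminescence; higher values reflect activation.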

Structure (SMILES): N#C[C@@H]1C[C@@H]2C[C@@H]2N1C(=O)[C@@H](N)C12CC3CC(CC(O)(C3)C1)C2
- outcome [1]: inactive
- Potency [2]: inactive

Structure (SMILES): CN(C)CC(=O)Nc1ccc2[nH]c(=O)c3ccccc3c2c1
- outcome [1]: inactive

Structure (SMILES): CCCCC(=O)N(Cc1ccc(-c2ccccc2-c2nn[nH]n2)cc1)C(C(=O)O)C(C)C (centres undefined)
- Potency [3]: inactive
- outcome [4]: inactive
- outcome [5]: inactive
- Potency [6]: 11.2 µM (active)
- Potency [7]: inactive
- Potency [8]: inactive
- Potency [9]: 13.5 µM (active)
- Potency [10]: 15.1 µM (active)

Structure (SMILES): CC[C@H](C)[C@H]1O[C@]2(CC[C@@H]1C)C[C@@H]1C[C@@H](C/C=C(\C)[C@@H](O[C@H]3C[C@H](OC)[C@@H](O[C@H]4C[C@H](OC)[C@@H](O)[C@H](C)O4)[C@H](C)O3)[C@@H](C)/C=C/C=C3\CO[C@@H]4[C@H](O)C(C)=C[C@@H](C(=O)O1)[C@]34O)O2
- Potency [11]: inactive
- Potency [12]: inactive
- Potency [13]: inactive
- Potency [14]: 41.5 nM (active) and 2.62 µM (active)

Structure (SMILES): Clc1ccccc1CNCC1CCC(CNCc2ccccc2Cl)CC1 (centres undefined)
- Potency [15]: inactive
- Potency [16]: > 46 µM
- Potency [17]: > 46 µM
- Potency [18]: 0.794 µM (active)
- Potency [19]: inactive

Structure (SMILES): CC(=O)N1c2ccc(-c3ccc(C(=O)O)cc3)cc2C(Nc2ccc(Cl)cc2)CC1C (centres undefined)
- Potency [12]: inactive
- Potency [13]: inactive
- Potency [14]: 93 nM (active)

Structure (SMILES): O=C(O)c1ccc(O)c2ncc(N3CCCN(CCc4cccc5ccccc45)CC3)cc12
- Potency [12]: 49.4 µM (active)
- Potency [13]: inactive
- Potency [14]: 6580 nM (active)

Structure (SMILES): Cc1nc2c(O)cccc2c(=O)[nH]1
- Potency [15]: 15.8 µM (active)
- Potency [16]: > 46 µM
- Potency [17]: > 46 µM
- Potency [18]: 0.398 µM (active)
- Potency [19]: inactive
- outcome [1]: inactive
- Potency [2]: inactive

Structure (SMILES): Cn1cc(C2=C(c3cn(CCCSC(=N)N)c4ccccc34)C(=O)NC2=O)c2ccccc21
- Potency [20]: inactive

Structure (SMILES): C=C1C(=O)O[C@H]2[C@H]1CC/C(C)=C\CC[C@@]1(C)O[C@@H]21
- Potency [11]: inactive

Structure (SMILES): Nc1ncnc2c1c(I)cn2C1OC(CO)C(O)C1O (centres undefined)
- Potency [3]: inactive
- outcome [4]: inactive
- outcome [5]: inactive

Structure (SMILES): CCOC(=O)CCC(=O)O[C@H]1[C@H](O[C@@H]2[C@@H](C)[C@H](O[C@H]3C[C@@](C)(OC)[C@@H](O)[C@H](C)O3)[C@@H](C)C(=O)O[C@H](CC)[C@@](C)(O)[C@H](O)[C@@H](C)C(=O)[C@H](C)C[C@@]2(C)O)O[C@H](C)C[C@@H]1N(C)C
- Potency [16]: > 20.6 µM

Structure (SMILES): COc1cc(/C=C(\C#N)C(N)=O)cc(CSc2nc3ccccc3s2)c1O
- Potency [15]: 1.26 µM (active)
- Potency [17]: > 46 µM
- Potency [3]: 3.98 µM (active)
- Potency [20]: inactive
- Potency [18]: 3.16 µM (active)
- Potency [19]: inactive

Structure (SMILES): CN1CCN(CCC=C2c3ccccc3Sc3ccc(S(=O)(=O)N(C)C)cc32)CC1
- Potency [15]: inactive
- Potency [20]: inactive
- outcome [4]: inactive
- outcome [5]: inactive
- Potency [11]: 10 µM (active)
- Potency [6]: 5.01 µM (active)
- Potency [7]: 11.2 µM (active)
- Potency [8]: 15.1 µM (active)
- Potency [9]: 13.5 µM (active)
- Potency [10]: 6.01 µM (active)

Structure (SMILES): O=C(O)c1ccc2c3c1cccc3c(=O)n1c3ccccc3nc21
- Potency [15]: 15.8 µM (active)
- Potency [16]: > 46 µM
- Potency [17]: > 46 µM
- Potency [18]: 3.98 µM (active)
- Potency [19]: inactive

Structure (SMILES): CS(=O)(=O)CCNCc1nc(-c2ccc3ncnc(Nc4ccc(OCc5cccc(F)c5)c(Cl)c4)c3c2)cs1
- Potency [3]: 2.51 µM (active)
- Potency [20]: inactive

Structure (SMILES): C=CC(=O)c1ccc2ccccc2c1
- Potency [3]: 25.1 µM (active)
- Potency [20]: inactive
